This is a sample that favours compounds with a hit; in the whole collection about 5.7% have one here.
HT1080NT lethal = kills 2HG-producing HT-1080-NT fibrosarcoma cells. HT-1080-NT fibrosarcoma viability, CellTiter-Glo ATP luminescence, 48 h. hit rate 1.6% among 360,000. Potency, µM (top dose mostly 46.1 µM), hits mostly cytotoxic;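 also: NT is the 2HG producing partner of a matched IDH1 knockdown line; nearly all actives have a fitted effect of over 55% in size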
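750 cells/well, RPMI + 5% FBS; 2 h settle, compound pin-transfer, 48 h at 37 degrees C. CellTiter-Glo 10 min RT, luminescence. Normalized to DMSO and media-only wells.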
KB-V1 MDR tox = KB-V1 MDR subline cytotoxicity; KB-V1 MDR cells viability, CellTiter-Glo, 72 h; Potency, µM (series often up to 46.1 µM), actives largely listed as cytotoxic; hit rate 3.4% among 400,000; also: nearly all actives have a fitted effect of over 60% in size
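Compound-treated KB-V1 multidrug-resistant cells, 72 h, 37 degrees C; viability by CellTiter-Glo. Fitted qHTS curves give the values.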
HT1080 IDH1KD tx = HT-1080 IDH1 knockdown cell toxicity (counter line) | HT-1080 IDH1 knockdown viability, ATP luminescence, 48 h | Potency, µM (titrated, usually from 46.1 µM), most hits filed as cytotoxic | hit rate 2% among 360,000 | AID 686971
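HT-1080-IDH1KD cells (IDH1 knocked down), 750/well in RPMI with 5% FBS, treated with compound 48 h at 37 degrees C. Viability by CellTiter-Glo luminescence, normalised to DMSO and no-cell wells; concentration-response curves classed.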
KB-3-1 tox = kills parental KB-3-1 adenocarcinoma cells | KB-3-1 viability, CellTiter-Glo ATP luminescence, 72 h | Potency, µM (highest dose often 46.1 µM), hits mostly cytotoxic | hit rate 1.4% among 400,000 | AID 1347075; also: nearly all actives have a fitted effect of over 60% in size
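Cells are dispensed, compounds pinned in, plates held at 37 °C for 72 h, then CellTiter-Glo is added and luminescence read after 10 minutes. Cell line: parental KB-3-1 in phenol-red-free DMEM, 10% FBS.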
A number is an active result; – = inactive; ? = inconclusive; · = no result given; [ ] = remark or other dose. Calls follow the shape of the dose curve; as a rule, active = well fitted curve in the direction sought with a large enough effect; inconclusive = small, poorly fitted or top-dose-only effect, or another doubt; inactive = no such curve, though single readings can be large; an effect the other way counts as inactive or inconclusive.

SMILES | HT1080NT lethal | KB-V1 MDR tox | HT1080 IDH1KD tx | KB-3-1 tox
Cc1cc(C)cc(NC(=O)NCCn2nnc3cc(S(=O)(=O)N(C)C)ccc32)c1 | · | – | · | –
CC1CCc2nc3ccccc3c(C(=O)OCC(=O)N3CCc4ccccc43)c2C1 (configuration not stated) | – | 2.1µM | – | ?
COCCNc1ncnc2c1ncn2[C@H]1CN(Cc2ccc(F)cc2)C[C@@H](CO)O1 | ? | – | – | –
CCn1c(=O)n(CC)c2cc(N3CCCCC3)c(NC(=O)Nc3cc(Cl)ccc3OC)cc21 | · | – | · | –
Cc1ccc(NC(=O)C2CCN(S(=O)(=O)c3c(C)noc3C)CC2)c(C)c1 | · | – | · | –
Cc1ccc(Sc2ncccc2C(=O)NC2CCCCCC2)cc1C | – | – | – | –
Cc1cc(Br)ccc1NC(=O)COC(=O)c1ccccc1OCC(=O)N(C)C | · | – | · | ?
COc1ccc(N/C=C/C(=O)c2sc(-c3ccccc3)nc2C)cc1 | ? | 18.4µM | ? | ?
CCN(CC(=O)Nc1cccc(S(=O)(=O)N(C)c2ccccc2)c1)Cc1cccs1 | – | 4.61µM | – | ?
CN(C)CCCN(C(=O)c1cc(Cl)sc1Cl)c1nc2cc3c(cc2s1)OCO3 | ? | ? | ? | –
CC(=O)c1ccc(NC(=O)c2ccc(-c3ccc(Cl)cc3)o2)cc1 | · | – | · | ?
Cc1cc2c(C(C)C)c(O)c(O)c(C=O)c2c(O)c1-c1c(C)cc2c(C(C)C)c(O)c(O)c(C=O)c2c1O | · | ? | · | 1.5µM
NC(=O)c1c(NC(=O)c2nc(SCc3ccccc3F)ncc2Cl)sc2c1CCCC2 | · | – | · | –
CCOc1cc(/C=C2\CN(C)C/C(=C\c3ccc(O)c(OCC)c3)C2=O)ccc1O | 4.1µM | 21µM | 4.6µM | 7.3µM
Cc1onc(-c2c(Cl)cccc2Cl)c1C(=O)N1CCc2ccccc2C1 | – | 21µM | – | –
COc1ccc(CC(=O)Nc2nnc(C(C)C)s2)cc1 | – | – | – | –
COCCNc1nc2c(c(=O)n(C)c(=O)n2C)n1CCCc1ccccc1 | – | 16µM | – | –
CN(C)S(=O)(=O)c1ccc(N2CCCC2)c(C(=O)Nc2nccs2)c1 | – | ? | – | –
COCCNc1nc(NCc2ccc(C(C)C)cc2)c2sccc2n1 | 13µM | – | 18µM | –
CN(C)S(=O)(=O)c1cccc(NC(=O)CCSc2ccc(Cl)cc2)c1 | – | 11.6µM | – | ?
Cc1ccc(S(=O)(=O)/N=C(/Nc2ccc([N+](=O)[O-])cc2[N+](=O)[O-])c2ccccc2)cc1 | – | 16µM | – | –
COc1ccc2nc(N=NC3=C(O)CC(C)(C)CC3=O)sc2c1 | – | – | ? | ?
Cc1ccc2c(ccc[n+]2CC(=O)c2ccccc2)c1 | – | – | – | –
CCOC(=O)CNC(c1ccccc1)c1cc(Br)ccc1NC(=O)OCC (configuration not stated) | – | – | – | –
Cn1c(=O)c2c(nc(NCc3ccc4c(c3)OCO4)n2Cc2ccccc2Cl)n(C)c1=O | – | – | – | –
SMILES | HT1080NT lethal | KB-V1 MDR tox | HT1080 IDH1KD tx | KB-3-1 tox
Cc1cc(C(=O)N/N=C/c2ccc(Cl)c([N+](=O)[O-])c2)c(C)n1-c1ccc(F)cc1 | ? | ? | 20.6µM | 5.8µM
O=C(Oc1c(Cl)cc(Cl)c2cccnc12)c1cccc([N+](=O)[O-])c1 | ? | – | ? | 15µM
CCCn1c(/C=C/c2ccccc2)nc2ccccc21 | 10µM | – | 10µM | –
Cc1ccc2c(c1)N(C(=O)CCC(=O)NCc1cccs1)CCO2 | · | – | · | –
Cc1ccc(C)c(OCC(=O)NNC(=O)CCN2CCN(c3ccccc3)CC2)c1 | – | 21µM | – | –
COc1ccc(C2Oc3ccccc3C3=C2C(c2cccs2)n2ncnc2N3)cc1 (configuration not stated) | ? | 5.8µM | 8.2µM | 5.8µM
COc1ccc(NS(=O)(=O)c2cccc(NC(=O)CCC(=O)c3ccc(Cl)cc3)c2)cc1 | – | 18.4µM | ? | –
CCCC(=O)Nc1ccc(S(=O)(=O)Nc2nccs2)cc1 | – | – | – | –
CCCCOc1ccc(-c2cc(C(=O)NNC(=S)NCC)c3ccccc3n2)cc1 | 18µM | 6.5µM | ? | 7.3µM
O=C(C[n+]1ccc2ccccc2c1)c1ccc(NC(=O)c2ccccc2)cc1 | – | – | – | 20.6µM

Screening data (PubChem BioAssay)
